# Experimental data reported in the supplement of paper PMC3334620.
# Whole data set: some 33,000 sequences, median “E-score (-0.5 to 0.5)” near -0.032, cut for the highest 2% near 0.36. Only a selection was taken, and the highest values are over-represented in it overall.
# Molecular target: T1, Sko1 (UniProt Q02100)
# T1 sequence: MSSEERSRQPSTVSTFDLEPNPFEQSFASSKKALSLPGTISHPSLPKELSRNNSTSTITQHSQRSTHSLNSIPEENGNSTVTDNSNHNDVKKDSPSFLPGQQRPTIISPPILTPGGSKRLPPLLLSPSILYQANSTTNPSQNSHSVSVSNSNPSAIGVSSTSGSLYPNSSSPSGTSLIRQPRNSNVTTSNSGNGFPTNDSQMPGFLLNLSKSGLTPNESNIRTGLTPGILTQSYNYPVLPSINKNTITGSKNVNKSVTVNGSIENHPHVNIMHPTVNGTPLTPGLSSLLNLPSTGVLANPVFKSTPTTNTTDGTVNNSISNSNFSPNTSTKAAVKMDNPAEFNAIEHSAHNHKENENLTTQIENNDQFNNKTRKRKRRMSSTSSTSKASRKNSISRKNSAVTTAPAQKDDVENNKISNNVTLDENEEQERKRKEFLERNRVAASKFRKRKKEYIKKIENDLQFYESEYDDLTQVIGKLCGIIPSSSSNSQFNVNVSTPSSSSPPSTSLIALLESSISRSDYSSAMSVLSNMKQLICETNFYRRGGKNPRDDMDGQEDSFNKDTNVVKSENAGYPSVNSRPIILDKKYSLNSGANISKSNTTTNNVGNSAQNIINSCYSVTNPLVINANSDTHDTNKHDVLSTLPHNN
# Assay: PBM E-score (8-mer binding enrichment) (E-score (-0.5 to 0.5)); higher = stronger / more preferred TF binding
# Conditions: protein concentration: 200 nM; construct: GST-full length
# Description: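 Universal 'all 10-mer' protein binding microarrays (Agilent AMADID 015681) probed with GST-tagged S. cerevisiae TFs (full-length or DBD) made by in vitro transcription/translation (PURExpress), about 100-200 nM. Bound TF was detected with fluorescent anti-GST. Each ungapped 8-mer (which stands for itself and its reverse complement) is scored by the PBM enrichment score (E-score), a modified Wilcoxon-Mann-Whitney statistic from -0.5 to +0.5, computed with the Universal PBM Analysis Suite. Scale: above 0.35 generally sequence-specific binding.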
row,Sequence,PBM E-score
1,ACGTCGAA,0.292
2,ACACATAA,0.262
3,AAGGTAAG,-0.00253
4,CTGTATGA,-0.0143
5,GAGACGAA,-0.0289
6,GTAATCTA,0.394
7,GAGAAACC,-0.146
8,AACAGGTT,-0.0299
9,TAAACGTA,0.42
10,ATTATGAC,0.349
11,AGTCGTCG,-0.148
12,CGTAACTA,0.381
13,ACGTGGAC,0.33
14,TACACCGA,-0.177
15,AAGGTTTA,-0.0389
16,CCCGTAGC,-0.291
17,CCCTAGAG,-0.32
18,CCGTATAC,0.0259
19,ACGTATTA,0.468
20,AGTCAATC,0.017
21,AGCGCTGC,-0.167
22,ATTATGTG,0.266
23,CACACCCC,-0.208
24,AACATTCC,0.0401
25,CTCGTCTC,-0.19

row,Sequence,PBM E-score
1,CGTCTAAG,0.0318
2,AGTAATTA,0.263
3,GATAGTCC,-0.141
4,CCTCGTCA,0.381
5,ATACGAAT,0.286
6,AGAGCACC,-0.328
7,TACACTAA,-0.0348
8,TAACATCA,0.367
9,GACACGGC,-0.0578
10,CTCCTTGA,-0.159
11,CCGTATAA,0.0514
12,AACACGCC,-0.0487
13,GGACGTTA,0.251
14,ACTACGAA,0.289
15,ACTAACTA,-0.0162
16,AAATCAGG,0.0636
17,CGTGCGGC,0.00261
18,GCGTATAA,0.271
19,AGCTGATC,-0.0352
20,AGTTGAAT,0.135
21,ACCTGGCT,-0.232
22,GCAGTCAA,-0.262
23,CGTAACGC,0.34
24,GACCTTAC,0.0378
25,CCAGCGTC,-0.229

row,Sequence,PBM E-score
1,CGACGTAC,0.412
2,TCGGGCAA,-0.0812
3,AAGAAGGT,-0.0729
4,TAAGGGAA,0.108
5,ACAACTAG,-0.00944
6,ATGCAAAA,0.116
7,ACGTTCTG,0.256
8,CCTACGCC,-0.0487
9,CTAACCAG,-0.0782
10,ACGCGTGA,0.32
11,CACGCAAA,0.26
12,CTGCAATC,-0.0429
13,GCAACCCC,-0.249
14,ACGCAATG,0.399
15,CCTCGTCG,-0.233
16,AGGCCGCC,-0.182
17,CCGCAACG,0.0186
18,CTTTCATA,0.257
19,TCGTATAA,0.221
20,AGGCGTCA,0.256
21,TACTAGAA,0.124
22,CAGGTAAC,-0.118
23,ACGGCTCG,-0.0111
24,ACGCCGTC,0.192
25,ATGACATC,0.44

row,Sequence,PBM E-score
1,CGTCATTA,0.487
2,AAAGACGT,0.448
3,GCATCAGA,0.113
4,AGAATGAG,0.0649
5,CTTGAAGA,-0.132
6,ACATACGC,0.28
7,GACACGTA,0.44
8,GGCGAAAA,0.0196
9,ACGTAGCT,0.444
10,GGTCACTA,0.0129
11,ACGTTCGA,0.248
12,GAGTCATA,0.122
13,GCCGTACC,-0.175
14,CACACGTG,0.386
15,ACACGCAC,0.158
16,CGTTAATC,0.168
17,AGGTGACG,0.388
18,CAACGTAA,0.447
19,GCTAGCCC,-0.26
20,GCCTCAAC,-0.175
21,AAACGTAG,0.393
22,CATGCCAG,-0.191
23,ACCCTGAT,-0.0969
24,CGAGTTCA,0.00744
25,AGTTGCAA,0.219

row,Sequence,PBM E-score
1,CGATGGGA,-0.0417
2,AGTGACAC,0.191
3,AATTAGGT,0.26
4,AAGTAAGT,0.0641
5,AACGTATC,0.353
6,ACGCGTAG,0.259
7,ACACATAC,0.124
8,GACGCGTA,0.388
9,CGCTAAAA,-0.102
10,CTACGGAG,-0.193
11,CGACGTCA,0.486
12,CCTATGAC,0.308
13,CTGGCGTC,0.0837
14,ATACCGTG,-0.0765
15,ATGTGTGC,-0.0761
16,GCGACGGA,-0.237
17,CCTCGGCG,-0.0614
18,AGCGTAAT,0.366
19,TCGCGACA,-0.0189
20,AATGACGC,0.478
21,ACGTGACC,0.292
22,AAGGTTAA,0.06
23,TCAAACGA,0.102
24,GCGTACCC,-0.00205
25,TAACGTTA,0.302

row,Sequence,PBM E-score
1,ATGGCGTC,0.392
2,TCGCGTCA,0.408
3,ACACGGGG,-0.242
4,CCGGTGGA,-0.297
5,CCGTAACG,-0.103
6,GCCTGTCA,-0.157
7,CGCGTACA,0.209
8,CACGTAAA,0.437
9,GTACGCAC,0.303
10,TAACGTAA,0.457
11,ATCGGCCC,-0.133
12,GATTACAC,0.0868
13,GGTCACAC,-0.0911
14,ACTTCTAA,-0.0244
15,GCCGTAAA,0.107
16,CGATTGTC,0.0842
17,AAGACGCT,-0.168
18,CCATTACG,0.438
19,ACCACGAA,0.131
20,AACGTTCA,0.0648
21,AAACAGCT,-0.0726
22,TGATGTAA,0.434
23,ACACGGGT,-0.189
24,AAACGTAA,0.462
25,CACACGCG,0.104

row,Sequence,PBM E-score
1,ACACTACG,0.368
2,TCAACCGA,0.204
3,CAGACGTC,0.322
4,AGCTAACA,-0.0839
5,GCGACGCC,-0.0621
6,ATCATGAA,0.126
7,TAGAGCCA,-0.278
8,GGTCACAA,-0.151
9,GGTAAACA,0.136
10,AGTACGAC,0.157
11,ACCACGGA,-0.247
12,CCGTGGTA,-0.172
13,AGTTGTGA,0.0903
14,CGTCGAAA,0.247
15,GGTACGAA,0.19
16,GGCGTATA,0.148
17,ACGTATAT,0.453
18,GATTCGTA,0.251
19,ACACGTAC,0.419
20,ACGTACTC,0.432
21,GGCACGTA,0.395
22,AGGACATC,-0.0352
23,CACGTATA,0.431
